USP17 block: human USP17-like deubiquitinase inhibition; purified USP17, Ub-rhodamine cleavage fluorescence, 3 h; inhibition, % at 50 µM; hit rate 6.5% among 47,000; AID 1645855
USP28 block: blocks human USP28 ubiquitin-rhodamine cleavage | AID 1645857 | purified USP28, Ub-rhodamine cleavage fluorescence, 30 min | hit rate 3% among 47,000 | inhibition, % at 25 µM | Q96RU2
USP30 block: inhibitors of human USP30 deubiquitinase; AID 1645860; hit rate 5.3% among 47,000; inhibition, % at 25 µM; purified USP30, Ub-rhodamine cleavage fluorescence
OTUD3 block: human OTUD3 deubiquitinase inhibition; Q5T2D3; purified OTUD3, Ub-rhodamine fluorescence, 2 h; inhibition, % at 25 µM; hit rate 0.7% among 47,000
Starred values were filed as active, the others as inactive; i = inactive; nt = no result shown. Most compounds without a hit are left out; they make up all but 12% or so of the library. No stated cut-off is given here; in the data, active means inhibition above about 30%; inactive means the rest.

SMILES | USP17 block | USP28 block | USP30 block | OTUD3 block
Cn1c(SCc2ccccc2)nnc1-c1csc(-c2ccccc2)n1 | 37.9* | 41.4* | 52.7* | 24.4
COc1ccc2[nH]c3c(=O)n(Cc4cccnc4)cnc3c2c1 | 45.1* | 8.9 | 23.9 | -1.2
C[C@@H](NC(=O)c1ccc2c(c1)OCCO2)c1nc2cc(-c3ccccc3F)ncn2n1 | 65.9* | 47.0* | 77.8* | 42.6*
O=C(/C=C/c1cccc(Cl)c1)Nc1nc2ccccc2s1 | nt | -180.5 | i | -153.4
CO/C1=C\C(C)=C/[C@@H](C)[C@@H](O)[C@@H](C)C/C(C)=C/C=C/[C@H](OC)[C@@H]([C@@H](C)[C@@H](O)[C@H](C)[C@@]2(O)C[C@@H](OC(=O)/C=C/C(N)=O)[C@H](C)[C@@H](C(C)C)O2)OC1=O | 56.5* | 23.5 | -2.5 | 21.9
CC(Sc1nnc(-c2ccccc2F)n1CCc1ccccc1)C(=O)N(C)c1ccccc1 (stereo not drawn) | 4.7 | 7.9 | 15.8 | 0.3
COc1ccc2[nH]c3c(N4CCN(c5ccccc5F)CC4)ncnc3c2c1 | 41.4* | 6.6 | 10.2 | 15.8
CN1CCC2(CN(Cc3cccnc3)CC23CCN(C(=O)Cc2ccccc2)CC3)C1=O (stereo not drawn) | -47.5 | -63.3 | -202.6 | -40.6
Cc1ncc(CO)c2cc(C(=O)Nc3ccc(Cl)cc3)c(=Nc3ccccc3)oc12 | -5.9 | -9.7 | -1.0 | -7.3
O=C(NCc1ccccc1)Nc1cccc2ccccc12 | 83.6* | 19.1 | -4.6 | 3.3
Cc1cnc(CN2CCCC(c3ccc4cn[nH]c4n3)C2)cn1 (stereo not drawn) | -12.1 | 0.1 | -2.1 | 46.7*
CC(=O)c1cccc(NC(=O)c2cc3cccnc3n(C)c2=O)c1 | 6.3 | -11.1 | -52.6 | -12.3
Cc1ccc(-c2cnc(C3CC3)o2)cc1S(=O)(=O)Nc1ccc(C(C)C)cc1 | -3.0 | 3.4 | 4.3 | 5.9
O=C(NCCc1ccccn1)c1cc(-c2ccc(Br)cc2)n[nH]1 | 80.1* | 12.3 | 33.8* | -11.2
Cc1cc(NC(=O)c2[nH]nc3c2CCc2ccccc2-3)no1 | 64.4* | 12.2 | -30.5 | -10.0
COc1ccc(C(=O)Nc2cccc(OCc3cc(=O)n4ccc(C)cc4n3)c2)cc1OC | 3.6 | -56.1 | -146.3 | -30.8
O=C(Oc1ccc(-c2cnc3ccccc3n2)cc1)c1ccc(F)cc1 | 65.5* | -3.6 | -1.8 | -0.4
Cc1ccc(-n2cc(C(=O)NCc3ccc4c(c3)OCO4)nn2)cc1 | 13.9 | 9.4 | 21.6 | 15.7
COc1ccccc1N(C(=O)Nc1ccccc1)C1=NCCC1 | 11.6 | 45.9* | 14.8 | 7.4
CCOC(=O)N1CCN(C(=O)CNC(=O)c2cc3c(OC)cccc3[nH]2)CC1 | 12.6 | 18.0 | 15.2 | 9.3
Cn1nc(C(=O)N2CCCCC2)c2c1CCN(C(=O)CCC(=O)NCc1ccccc1)C2 | 5.8 | 11.9 | 21.8 | 12.7
O=C(/C=C/c1ccccc1)Nc1nc(-c2ccccc2)c(-c2ccccc2)s1 | 10.7 | 15.7 | 21.5 | 11.4
O=C(Nc1ccc(SCc2nnc(-c3ccccc3)o2)cc1)C1CC1 | -29.1 | 61.0* | 0.1 | -11.4
O=C(c1cc2ccccc2o1)N1CC=C(c2ccccc2)CC1 | 36.1* | 33.8* | 50.4* | 31.9*
Cc1nc2cc3c(cc2n1CC(O)COCc1ccc(Cl)cc1)OCCO3 (stereo not drawn) | -24.9 | -18.2 | -55.0 | -18.0
SMILES | USP17 block | USP28 block | USP30 block | OTUD3 block
O=C(NCCc1nc2ccccc2[nH]1)c1cc2ccccc2o1 | -2.0 | 3.7 | -3.4 | -4.5
CCOc1ccc(-c2nc(CNS(=O)(=O)c3ccc(C)cc3)c(C)o2)cc1 | -7.4 | 4.1 | -49.2 | -19.7
Cc1cccc(Nc2nc(N3CCCCC3)nc(N3CCCCC3)n2)c1 | 0.4 | 6.9 | 30.2* | 7.2
CSc1ccc(/C=C/c2nc(-c3ccccc3O)n[nH]2)cc1 | 46.2* | 28.6 | 8.6 | 14.2
COc1ccc(-n2nnc(C(=O)Nc3ccccc3F)c2C)cc1 | 9.9 | 12.4 | 25.1 | 15.0
Cc1cccc(NC(=O)Cn2c(C)nc3c(c2=O)CCN(Cc2ccccc2)C3)c1C | 30.0* | -0.2 | -1.9 | -15.2
COc1ccc(NC(=O)c2nnn(-c3ccccc3F)c2C)cc1OC | -6.6 | 73.9* | -2.0 | -10.3
Cc1ccccc1C(=O)NCCn1cc(SCC(=O)N2CCOCC2)c2ccccc21 | -4.7 | 10.1 | 2.2 | 0.4
Cc1nnc(SCC(=O)Nc2ccc3[nH]c(=O)[nH]c3c2)n1-c1ccccc1 | 34.0* | 1.7 | -13.0 | -2.1
O=C(NCCc1ccccn1)c1cn2ccnc(-c3ccc(F)cc3)c2n1 | 21.3 | 3.7 | 55.9* | 8.0
CC(OC(=O)c1ccc2c(c1)OCCO2)C(=O)NCC1CCCCC1 (stereo not drawn) | 28.9 | 21.8 | 53.1* | 8.7
NC(=O)c1nc(C2CCCCC2)nc2c1[nH]c(=O)n2-c1ccc2c(c1)OCO2 | -3.6 | 8.9 | -29.4 | 6.2
C[C@@H](NC(=O)c1ccc2c(c1)OCO2)c1nc2cc(-c3ccccc3F)ncn2n1 | 17.2 | 13.8 | 15.2 | 10.6
C[C@]12C(=O)N(c3ccccc3C(=O)NCCc3ccccc3)C(=O)N1CCc1c2[nH]c2ccccc12 | 41.2* | 13.5 | 24.4 | 10.8
Cc1ccc(C(=O)Nc2c(C(=O)N3CCN(c4ccccc4)CC3)[nH]c3ccccc23)cc1 | 33.9* | 13.4 | -0.2 | 45.6*
Cc1cccc(CC(=O)N2CCN=C2SCc2ccccc2)c1 | 6.8 | 16.5 | 19.2 | 8.1
CCn1nccc1C(=O)NC1(c2nc(-c3cnccn3)no2)CCCCC1 | 14.7 | 8.5 | 27.9 | 16.3
O=C(NCc1ccc2c(c1)OCO2)c1cc2c(s1)-c1ccccc1OC2 | 17.2 | 27.3 | 57.4* | 12.0
Cc1ccc(C(=O)c2cn(CC(=O)Nc3ccccc3C)c3ccc(C)cc3c2=O)cc1 | 40.3* | -25.6 | -82.6 | -30.7
CC1CCCN(S(=O)(=O)c2ccc(-n3cnc(C(=O)N4CCCC4)c3)nc2)C1 (stereo not drawn) | 29.5 | -1.6 | 46.2* | 4.2
CN1CCN(c2ncnc3c2oc2ccc(Cl)cc23)CC1 | -7.0 | -12.8 | 0.0 | 88.4*
O=c1c(-c2nc(C3CC3)no2)cccn1Cc1noc(-c2ccccc2F)n1 | -24.9 | -9.9 | -127.3 | -7.0
CC(C(=O)NCCc1ccc(S(N)(=O)=O)cc1)n1sc2ccccc2c1=O (stereo not drawn) | -0.2 | 15.9 | 38.5* | 24.5
CCCCc1nc2sc3c(NCc4ccccn4)ncnc3c2c2c1CCC2 | 4.6 | 43.1* | -0.2 | -3.7
CN1CCCc2cc(C(CNC(=O)c3ccc4c(c3)OCO4)N3CCCC3)ccc21 (stereo not drawn) | -123.5 | -187.8 | i | -186.8
CN(c1ccccc1)S(=O)(=O)c1ccc(N2CCCCS2(=O)=O)cc1 | -5.1 | -7.2 | -14.6 | -8.6
COc1ccc(C(=O)N2CCC3(C2)C(=O)Nc2ccccc23)c(OC)c1 (stereo not drawn) | 3.6 | 10.5 | 16.3 | 4.5
O=C1NC2(COC3(CCN(C(=O)C4(c5ccccc5)CC4)CC3)C2)Nc2ccccc21 (stereo not drawn) | 3.1 | 6.5 | -20.4 | 5.8
CCC(C)(C)C1CCC2(CC1)N=C(N)Nc1nc3ccccc3n12 (stereo not drawn) | 10.8 | 28.8 | 69.3* | 6.4
Cc1ccc2c(Nc3ccc(F)cc3)c(-c3nc(C)no3)cnc2n1 | 27.6 | 20.5 | 22.1 | 2.4
